Experimental data taken from PubChem BioAssay AID602 (SRMLSC, 2007).
Screen size: about 85,000 compounds; about 35 (0.04%) were called active. The sample holds actives, similar compounds and a random draw of the others, so the mix is not that of the screen.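 Rule for the calls: active = viability drop by adding the cancer drug above about 55%, with treated viability meeting a 40% cutoff (limit read from the data); inactive = the rest, inconclusive results apart.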

Test: MRP1 drug-resistance reversers in H69AR cells – cell-based, doxorubicin co-treatment, primary screen (AID 602);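 for differential viability (reversal): larger differential means the compound sensitizes cells more to doxorubicin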
Conditions: CellTiter-Glo, 72 h, at 10 µM; for differential viability (reversal): stronger effect = higher value
[1] = H69AR cells + 2 uM doxorubicin, measured here: viability with 2 uM doxorubicin, stronger effect = lower value
[2] = H69AR cells, measured here: cytotoxicity without doxorubicin

Structure (SMILES)	differential viability (reversal) (H69AR cells + 2 uM doxorubicin)	viability [1]	viability [2]
Cc1cccc(NC(=O)C2CC(=O)OC23CCCC3)c1 (configuration not stated)	6.22% (inactive)	95.5%	102%
O=C(CN1CCSCC1)N/N=C/c1ccc(F)cc1	8.43% (inactive)	90.1%	98.5%
CCC(O)CNc1nc(-n2nc(C)cc2C)nc2sc3c(c12)CC(C)(C)OC3 (configuration not stated)	-4.15% (inactive)	48.8%	44.6%
O=S(=O)(N1CCCCC1)N1CCNCC1	-0.65% (inactive)	101%	100%
Cc1nnc(NCCO)c2ccccc12	7.47% (inactive)	82.3%	89.8%
CCCCNC(=O)OC(C)CNC(=O)OC (configuration not stated)	-15% (inactive)	111%	95.6%
Cc1ccc(NC(=O)Nc2ccc3oc(C)nc3c2)cc1	-17% (inactive)	91.5%	74.5%
O=S(=O)(Nc1ccc(Oc2ncccn2)c(Cl)c1)c1ccc(F)cc1	4.78% (inactive)	88.8%	93.6%
CCc1ccc2c(c1)C1(NN=C(c3ccccc3)S1)C(=O)N2 (configuration not stated)	-18.7% (inactive)	34%	15.2%
CSc1ccccc1NC(=O)c1cc(C2CC2)on1	-6.53% (inactive)	97.2%	90.7%
Nc1nc(C23CC4CC(CC(C4)C2)C3)cs1	-3.46% (inactive)	96.8%	93.3%
CCOC(=O)N1CCC(Nc2c(NCCCN3CCN(CC)CC3)c(=O)c2=O)CC1	2.1% (inactive)	109%	112%
CCCOn1c(-n2nc(C)cc2C)nc2ccccc2c1=O	4.29% (inactive)	89.5%	93.8%
CCOC(=O)c1ccc(COC(=O)CCc2nc(-c3ccccc3)c(-c3ccccc3)o2)cc1	-11.9% (inactive)	83.3%	71.4%
COC(=O)CCSc1cc([N+](=O)[O-])cc2c1c(C1OCCS1)nn2-c1ccccc1 (configuration not stated)	-2.64% (inactive)	101%	98.2%
Cc1ccc(-n2c(=O)c(C#N)cc3c(=O)n4ccccc4nc32)cc1C	-12.1% (inactive)	87.2%	75.1%
CCOC(=O)C(C)Sc1nc2ccccc2c(=O)n1CC1CCCCC1 (configuration not stated)	7.81% (inactive)	74.6%	82.4%
COc1ccc(C2CC(=O)n3c(nc4ccccc43)S2)cc1OC (configuration not stated)	4.1% (inactive)	111%	115%
O=C(CCS(=O)(=O)c1cccc2nsnc12)N1CCN(c2ccccc2F)CC1	10.9% (inactive)	80%	91%
CO/N=C(/CS(=O)(=O)c1ccc(Br)cc1)c1ccc(OC)cc1	-26.9% (inactive)	58.3%	31.4%
COC(=O)CNC(=O)c1ccccc1F	-4.37% (inactive)	89.6%	85.2%
O=C(CN1CCCCC1)N1c2ccccc2Sc2ccc(C(F)(F)F)cc21	-4.36% (inactive)	91.2%	86.8%
COc1cccc(OC)c1C(=O)Nc1ccc(N2CCCCC2)cc1	15% (inactive)	90.1%	105%
CCSc1ccccc1C(=O)NCc1ccc(OC)cc1	7.76% (inactive)	84.9%	92.6%
Cc1ccc(O)c(CNc2nc3ccccc3n2C)c1	3.81% (inactive)	84.6%	88.4%
Cc1ccc(OCc2nnc(NC(=O)OCC(C)C)s2)cc1	9.33% (inactive)	92.3%	102%
Cc1ccc(S(=O)(=O)Oc2ccc(/C=N/NC(=O)c3c(Cl)cnn3C)cc2)cc1	-3.21% (inactive)	82.4%	79.2%
CCOC(=O)CSc1nc2ccc(C)cc2[nH]1	2.1% (inactive)	87.3%	89.4%
O=C(NCCOc1ccccc1)c1ccccc1	-3.69% (inactive)	95.1%	91.4%
